Assay results taken from PubChem BioAssay.
Activity calls are given as the source filed them.

Columns and labels:
Albumin (Bos taurus) = Albumin (Bos taurus) (UniProt P02769); experiment: bovine serum albumin binders on microarray, profiling panel, artefact control for SMM control protein annotation, biochemical, small-molecule microarray, Alexa647 label, 635/667 nm fluorescence (AID 1118); details: BSA-A647 binding, fluorescence 635 nm, higher = more signal;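 also: score merges 667 nm emission intensity and signal-to-noise per printed compound spot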
[1] = small-molecule microarray binders of probe aXIP, primary screen, biochemical, NeuroSMM set, 635/667 nm fluorescence (AID 1119); details: higher = more signal, called active from +8 up or from −8 down;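 also: probe is the protein aXip251-270 applied at 1 µg/mL to compound-printed slides; binding of probe to printed compounds measured as 667 nm fluorescence plus signal to noise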
[2] = small-molecule binders of probe aNOTCH3, primary screen, biochemical, small-molecule microarray, 635/667 nm fluorescence (AID 1120); details: higher = more signal;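 also: probe is a biotin-tagged antibody raised against NOTCH3 rather than NOTCH3 protein; score merges spot fluorescence near 667 nm with spot signal to noise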
[3] = small-molecule binders of probe aNOTCH2, primary screen, biochemical, small-molecule microarray, 635/667 nm fluorescence (AID 1121); details: higher = more signal;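 also: score merges feature fluorescence read at 667 nm with its signal to noise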
[4] = target: Carbonic anhydrase 2 (Homo sapiens) (UniProt P00918); experiment: CAII small-molecule binders, profiling panel, biochemical, small-molecule microarray, Alexa647-labelled CAII (AID 1122); details: CAII-A647 binding fluorescence, higher = more signal
[5] = COS7 lysate on small-molecule microarray, probe aHis, 635 nm (AID 1123); details: COS7 cell lysate, fluorescence, higher = more signal;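 also: z-score combines 667nm fluorescence intensity with signal-to-noise per printed compound spot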
[6] = compound binding in COS7 lysate, probe aLAP1, primary screen, cell lysate, small-molecule microarray (AID 1124); details: probe aLAP1, fluorescence, higher = more signal;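 also: lysate comes from COS7 cells expressing LAP1 and is applied at 0.3 µg/mL; score merges spot fluorescence near 667 nm with signal-to-noise over triplicate slides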
Sam68 (KHDRBS1) = experiment: Sam68 small-molecule binders, primary screen, biochemical, small-molecule microarray, 635 nm fluorescence (AID 1125); details: small-molecule microarray binding, higher = more signal;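 also: score merges 667 nm channel intensity with signal to noise over triplicate slides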
[7] = tested on: Chordin-like protein 2 (CHRDL2); experiment: CHRDL2 small-molecule binders, primary screen, biochemical, small-molecule microarray, 635 nm fluorescence (AID 1126); details: small-molecule microarray binding, fluorescence 635 nm; higher = more signal;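 also: printed compound slides probed with Chrdl2 protein at 4 µg/mL for 1 h at 4 C; score merges 667 nm emission intensity with signal to noise over three replicate slides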
[8] = target: Concanavalin-A (Canavalia ensiformis) (UniProt P02866); experiment: ConA small-molecule binders, primary screen, artefact control for SMM control protein annotation, biochemical, small-molecule microarray, Alexa647 label, 635 nm (AID 1127); details: ConA-A647 binding fluorescence, higher = more signal;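 also: z combines 667 nm emission intensity with signal-to-noise across three replicate slides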
[9] = anti-His antibody binders, primary screen, artefact control for SMM control protein annotation, biochemical, small-molecule microarray, 635 nm fluorescence (AID 1128); details: anti-His Alexa647 antibody binding, higher = more signal;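 also: score merges feature fluorescence with signal-to-noise for each printed compound spot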
[10] = tested on: Human papillomavirus type 1a E7 protein (residues 1-88); experiment: HPV1a E7 small-molecule binders, primary screen, biochemical, small-molecule microarray, residues 1-88, 635 nm (AID 1129); details: small-molecule microarray binding, fluorescence 635 nm; higher = more signal
[11] = target: Focal adhesion kinase 1 (Homo sapiens) (UniProt Q05397); experiment: small-molecule microarray binders of FAK, primary screen, biochemical, 635/667 nm fluorescence, BSA, DTT (AID 1130); details: PTK2 binding, 635 nm fluorescence, higher = more signal;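 also: composite of spot emission at 667 nm and signal to noise over triplicate slides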
[12] = tested on: Fibrinogen (Alexa647-labelled); experiment: fibrinogen binders on compound microarrays, profiling panel, artefact control for SMM control-protein annotation, biochemical, small-molecule microarray, 635/667 nm fluorescence (AID 1131); details: fibrinogen-A647 binding fluorescence, higher = more signal;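 also: z-score merges 667 nm fluorescence with per-spot signal-to-noise over triplicate slides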
[13] = target: Follistatin (Homo sapiens) (UniProt P19883); experiment: follistatin binders on small-molecule microarrays, primary screen, biochemical, small-molecule microarray, 635/667 nm fluorescence (AID 1132); details: FST binding, 635 nm fluorescence, higher = more signal
[14] = target: Fibroblast growth factor 2 (Homo sapiens) (UniProt P09038); experiment: FGF2 binders on small-molecule microarrays, primary screen, biochemical, small-molecule microarray, 635/667 nm fluorescence (AID 1133); details: small-molecule microarray binding, FGF2, fluorescence 635/667; higher = more signal
[15] = mitochondrial membrane potential change in A549 cells, profiling panel, cell-based, JC-1 fluorescence, basal, 24 h, 100 nL (AID 1138); details: higher = more signal;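 also: A549 lung adenocarcinoma cells under basal conditions with no added stimulus; test concentration not given here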
Lefty1 = Lefty1 binders on small-molecule microarrays, primary screen, biochemical, small-molecule microarray, 635/667 nm fluorescence (AID 1139); details: small-molecule microarray binding, fluorescence 635/667; higher = more signal
[16] = tested on: wheat germ agglutinin (Triticum aestivum), Alexa647-labelled; experiment: wheat germ agglutinin binders on compound microarrays, profiling panel, artefact control for SMM control-protein annotation, biochemical, small-molecule microarray, 635/667 nm fluorescence (AID 1140); details: WGA-A647 binding, 635 nm fluorescence, higher = more signal;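 also: score merges 667 nm feature emission with signal to noise over triplicate slides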
[17] = target: Luciferin 4-monooxygenase (Photinus pyralis) (UniProt P08659); experiment: firefly luciferase enzyme inhibitors, primary screen, biochemical, luminescence, purified enzyme, 2006 set (AID 1141); details: SteadyGlo luminescence, 30 min, higher = more signal, called active from +8 up or from −8 down;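 also: cell-free assay with purified firefly luciferase at 100 ng per well in PBS; test concentration not given here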
Luciferin 4-monooxygenase (Photinus pyralis), sequence (P08659 whole entry, looked up): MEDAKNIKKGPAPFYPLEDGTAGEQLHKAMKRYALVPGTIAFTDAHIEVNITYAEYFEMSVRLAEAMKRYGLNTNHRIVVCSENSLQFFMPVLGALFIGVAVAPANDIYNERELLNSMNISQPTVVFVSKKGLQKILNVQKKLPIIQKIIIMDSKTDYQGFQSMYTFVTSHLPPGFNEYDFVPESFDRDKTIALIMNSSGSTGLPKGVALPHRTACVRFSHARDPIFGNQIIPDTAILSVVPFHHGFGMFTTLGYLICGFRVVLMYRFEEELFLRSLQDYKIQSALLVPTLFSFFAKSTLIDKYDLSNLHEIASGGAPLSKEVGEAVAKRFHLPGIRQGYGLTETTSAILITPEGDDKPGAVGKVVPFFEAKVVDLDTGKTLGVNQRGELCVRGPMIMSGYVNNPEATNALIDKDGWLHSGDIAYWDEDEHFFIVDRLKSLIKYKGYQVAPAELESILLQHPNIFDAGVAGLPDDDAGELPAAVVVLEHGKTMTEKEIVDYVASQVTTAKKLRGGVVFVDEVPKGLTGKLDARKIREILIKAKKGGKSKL

Focal adhesion kinase 1 (Homo sapiens), sequence (Q05397 whole entry, looked up): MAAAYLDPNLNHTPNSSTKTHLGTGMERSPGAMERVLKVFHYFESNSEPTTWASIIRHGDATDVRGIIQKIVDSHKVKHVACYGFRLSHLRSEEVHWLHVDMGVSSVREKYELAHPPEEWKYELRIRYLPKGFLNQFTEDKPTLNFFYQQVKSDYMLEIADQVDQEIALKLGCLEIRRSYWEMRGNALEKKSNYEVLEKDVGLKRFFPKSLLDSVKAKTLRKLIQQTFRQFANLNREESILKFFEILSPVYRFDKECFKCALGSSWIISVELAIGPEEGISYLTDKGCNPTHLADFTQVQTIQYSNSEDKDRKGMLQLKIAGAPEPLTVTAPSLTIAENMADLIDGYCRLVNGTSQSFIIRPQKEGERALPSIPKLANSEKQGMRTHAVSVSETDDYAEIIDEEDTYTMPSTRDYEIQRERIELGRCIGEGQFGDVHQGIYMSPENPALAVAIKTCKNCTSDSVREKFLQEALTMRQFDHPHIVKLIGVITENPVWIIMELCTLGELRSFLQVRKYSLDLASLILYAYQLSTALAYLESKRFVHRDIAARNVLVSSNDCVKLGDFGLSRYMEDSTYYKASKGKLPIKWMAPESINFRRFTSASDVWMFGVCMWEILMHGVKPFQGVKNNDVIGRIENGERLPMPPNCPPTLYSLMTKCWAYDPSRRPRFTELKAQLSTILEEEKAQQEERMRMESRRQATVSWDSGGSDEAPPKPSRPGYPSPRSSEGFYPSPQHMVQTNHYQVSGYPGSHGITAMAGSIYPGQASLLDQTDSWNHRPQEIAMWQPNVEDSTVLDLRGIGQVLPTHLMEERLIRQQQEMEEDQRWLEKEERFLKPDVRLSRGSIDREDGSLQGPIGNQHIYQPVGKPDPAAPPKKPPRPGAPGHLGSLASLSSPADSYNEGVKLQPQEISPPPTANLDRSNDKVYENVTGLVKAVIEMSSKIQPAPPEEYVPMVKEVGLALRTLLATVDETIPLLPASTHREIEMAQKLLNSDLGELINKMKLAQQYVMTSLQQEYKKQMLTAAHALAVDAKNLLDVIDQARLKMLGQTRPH
Follistatin (Homo sapiens), sequence (P19883 whole entry, looked up): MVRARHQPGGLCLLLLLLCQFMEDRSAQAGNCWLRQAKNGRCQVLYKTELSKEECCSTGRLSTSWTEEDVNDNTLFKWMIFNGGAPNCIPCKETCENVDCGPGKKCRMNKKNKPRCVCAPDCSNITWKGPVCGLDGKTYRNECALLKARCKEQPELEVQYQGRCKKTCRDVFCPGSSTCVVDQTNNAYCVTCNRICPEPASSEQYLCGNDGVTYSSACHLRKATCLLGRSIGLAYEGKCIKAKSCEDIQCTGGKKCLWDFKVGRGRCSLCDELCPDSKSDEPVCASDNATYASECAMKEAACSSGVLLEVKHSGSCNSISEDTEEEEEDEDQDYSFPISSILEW
Concanavalin-A (Canavalia ensiformis), sequence (P02866 whole entry, looked up): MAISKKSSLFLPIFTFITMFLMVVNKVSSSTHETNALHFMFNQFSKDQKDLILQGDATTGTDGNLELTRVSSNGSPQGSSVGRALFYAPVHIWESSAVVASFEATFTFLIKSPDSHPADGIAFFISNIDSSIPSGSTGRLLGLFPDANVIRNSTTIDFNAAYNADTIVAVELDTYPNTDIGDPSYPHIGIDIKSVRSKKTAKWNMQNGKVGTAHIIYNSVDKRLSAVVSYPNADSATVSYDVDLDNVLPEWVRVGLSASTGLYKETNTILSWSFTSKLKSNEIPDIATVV
Fibroblast growth factor 2 (Homo sapiens), sequence (P09038 whole entry, looked up): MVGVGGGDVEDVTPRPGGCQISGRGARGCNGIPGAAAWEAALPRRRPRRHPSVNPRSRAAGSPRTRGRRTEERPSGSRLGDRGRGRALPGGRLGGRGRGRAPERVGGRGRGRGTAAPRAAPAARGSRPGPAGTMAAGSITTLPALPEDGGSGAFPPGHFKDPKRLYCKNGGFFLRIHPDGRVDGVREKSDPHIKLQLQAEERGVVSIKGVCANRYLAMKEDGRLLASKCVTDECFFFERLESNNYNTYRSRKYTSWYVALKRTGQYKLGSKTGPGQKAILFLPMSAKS
Albumin (Bos taurus), sequence (P02769 whole entry, looked up): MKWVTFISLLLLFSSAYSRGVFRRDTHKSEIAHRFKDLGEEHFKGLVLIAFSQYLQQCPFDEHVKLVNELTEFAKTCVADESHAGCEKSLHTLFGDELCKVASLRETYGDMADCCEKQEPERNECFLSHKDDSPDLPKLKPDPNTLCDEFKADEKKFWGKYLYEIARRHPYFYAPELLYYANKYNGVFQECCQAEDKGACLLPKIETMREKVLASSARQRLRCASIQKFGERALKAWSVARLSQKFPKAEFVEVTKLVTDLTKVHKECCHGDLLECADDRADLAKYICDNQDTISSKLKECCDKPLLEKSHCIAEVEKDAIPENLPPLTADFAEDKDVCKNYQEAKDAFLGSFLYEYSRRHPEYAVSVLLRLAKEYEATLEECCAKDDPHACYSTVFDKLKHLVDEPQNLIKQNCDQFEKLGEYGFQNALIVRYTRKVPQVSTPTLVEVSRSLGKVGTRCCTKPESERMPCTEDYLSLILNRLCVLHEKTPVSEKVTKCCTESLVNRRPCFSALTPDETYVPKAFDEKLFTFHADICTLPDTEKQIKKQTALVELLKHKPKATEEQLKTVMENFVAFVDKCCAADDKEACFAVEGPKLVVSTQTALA

Compound | composite z-score (Albumin (Bos taurus)) | composite Z-score [1] | composite z-score [2] | composite z-score [3] | composite z-score [4] | composite z-score [5] | composite z-score [6] | composite z-score (Sam68 (KHDRBS1)) | composite z-score [7] | composite z-score [8] | composite z-score [9] | composite z-score [10] | composite z-score [11] | composite z-score [12] | composite z-score [13] | composite z-score [14] | z-score [15] | composite z-score (Lefty1) | composite z-score [16] | z-score [17]
C=CCNC(=O)[C@@H]1[C@H]2C(=O)O[C@H](c3ccccc3)[C@H](c3ccccc3)N2[C@H](c2ccc(O)cc2)[C@@]12C(=O)N(C(=O)OCCOC)c1ccc(C#CC3=CCCCC3)cc12 | 0.179 | 0.683 (inactive) | 0.138 | -0.14 | 0.32 | 1.57 | 0.354 | 1.28 | 0.673 | 0.737 | 1.11 | 1.19 | 0.664 | 0.708 | 1.27 | 1.54 | -0.22 | 0.701 | 0.729 | -0.959 (inactive)
O=C1N(Cc2ccccc2)c2ccccc2C[C@]12N=C(c1ccc(OCCCO)cc1)O[C@@H]2c1ccccc1 | 0.185 | 0.109 (inactive) | 0.0203 | -0.161 | 0.529 | 1.86 | 0.274 | 0.48 | 0.441 | 1.02 | 1.1 | 1.03 | 1.7 | 0.529 | 1.1 | 1.36 | -0.911 | 0.492 | 0.186 | -1.74 (inactive)
CC(CO)N1C(=O)[C@@H]2[C@H]3C(=O)OCC=C[C@H]3OC23C=CCN(Cn2nnc4ccccc42)C(=O)[C@@H]13 (stereo not given in full) | -0.779 | 0.6 (inactive) | -0.256 | -0.13 | 0.419 | 0.523 | -0.199 | -0.766 | -0.851 | -0.967 | -1.02 | -1.43 | -0.432 | -0.8 | -0.72 | -0.358 | -0.528 | -0.406 | -0.596 | 0.27 (inactive)
COc1ccc([Si](C)(C)[C@@H]2[C@@H](CCO)O[C@]3(C(=O)N(Cc4ccccc4)c4ccc(N5C(=O)c6cccc7cccc5c67)cc43)[C@H]2C)cc1 | 0.511 | 0.708 (inactive) | -0.146 | -0.155 | -0.0746 | 1.25 | -0.3 | -0.239 | -0.215 | 1.01 | -0.435 | -0.0814 | 0.15 | -0.304 | -0.384 | -0.176 | -0.0894 | -0.52 | 0.342 | -1.04 (inactive)
C=CCOC(=O)[C@@H]1[C@H]2C(=O)O[C@H](c3ccccc3)[C@H](c3ccccc3)N2[C@H](c2ccc(OCCOC(=O)[C@@H]3C[C@@H]4C(=O)N[C@@H](CCCC[N+](C)(C)C)C(=O)N4[C@@H]3c3ccc(O)cc3)cc2)[C@@]12C(=O)Nc1ccc(I)cc12 | 0.118 | -0.0092 (inactive) | 0.0282 | -0.084 | 0.473 | 1.92 | 0.417 | 1.29 | 0.841 | 0.756 | 2.68 | 1.15 | 0.67 | 0.412 | 1.12 | 1.24 | -1.76 | 1.08 | 0.216 | -2.38 (inactive)
CN(C)C(=O)[C@@]1(Cc2ccccc2)N=C(c2ccc(OCCCO)cc2)O[C@H]1c1ccccc1 | 0.637 | 0.684 (inactive) | 0.738 | 0.314 | 0.617 | 2.69 | 0.973 | 0.983 | -0.682 | 0.931 | 2.33 | 1.24 | 0.179 | 0.971 | 0.232 | 0.393 | 0.568 | -0.557 | 1.21 | -0.794 (inactive)
CS(=O)(=O)CCOC(=O)C1=CC(c2ccc(CO)cc2)=CC(C2CC2)N(Cc2sc3ccccc3c2Cl)C=C1C(=O)OCCS(C)(=O)=O (stereo not given) | 0.52 | 0.42 (inactive) | 0.029 | -0.0839 | 0.815 | 0.737 | 0.55 | 1.03 | 0.802 | 1.11 | 1.27 | 0.795 | 0.716 | 0.88 | 1.28 | 0.881 | 2.04 | 0.851 | 0.861 | -1.86 (inactive)
C=C[C@@H](CO)N(Cc1ccc(OC)cc1)S(=O)(=O)c1ccc(Br)cc1 | 0.131 | -0.0461 (inactive) | -0.147 | -0.0078 | 0.352 | 0.31 | -0.345 | 0.388 | 0.231 | 0.241 | 1.53 | 0.687 | 0.188 | -0.0952 | 0.351 | 0.965 | 0.739 | -0.327 | 0.316 | 0.356 (inactive)
COC(=O)[C@@]1(Cc2ccccc2)[C@H]2c3cc(C(=O)N4CCCC4)n(CCc4ccccn4)c3C[C@H]2CN1C(=O)c1ccccc1 | 1.06 | -1.17 (inactive) | 0.682 | 0.133 | 0.88 | 3.46 | 0.589 | 0.761 | -0.607 | 0.606 | -0.295 | 1.28 | 1.34 | 1.01 | 0.758 | -0.28 | -0.0942 | 0.0814 | 1.16 | 2.38 (inactive)
CC(C)N1CC=CC23O[C@@H]4C=CCCOC(=O)C4[C@H]2C(=O)N(CCCO)[C@@H]3C1=O (stereo not given in full) | -0.682 | -0.472 (inactive) | -0.112 | -0.0995 | 0.734 | -0.192 | 0.303 | 0.334 | -0.347 | -0.0639 | 0.939 | -0.0707 | 0.248 | -1.09 | -0.0801 | -0.565 | -1.31 | -0.0004 | -0.467 | 0.0763 (inactive)
